Results filed as inconclusive are left out. The source made the active and inactive calls. Unless noted, the call rests on the fitted dose curve; in most records, active means well fitted curve in the direction sought with a large enough effect in the repeat runs; inconclusive means weak or mixed curves; inactive means no such curve, though single readings can be large; an effect the other way counts as inactive or inconclusive.
Tests used:
[1] = target: Estrogen receptor beta (Homo sapiens) (UniProt Q92731); assay: qHTS assay to identify small molecule agonists of the estrogen receptor beta (ER-beta) signaling pathway (AID 1259377; active means well fitted activation curve with a large enough effect in the signal ratio in the repeat runs, not every such curve was filed as active; the % refers to the signal ratio)
Chain of Estrogen receptor beta (Homo sapiens) (Q92731 whole entry, looked up): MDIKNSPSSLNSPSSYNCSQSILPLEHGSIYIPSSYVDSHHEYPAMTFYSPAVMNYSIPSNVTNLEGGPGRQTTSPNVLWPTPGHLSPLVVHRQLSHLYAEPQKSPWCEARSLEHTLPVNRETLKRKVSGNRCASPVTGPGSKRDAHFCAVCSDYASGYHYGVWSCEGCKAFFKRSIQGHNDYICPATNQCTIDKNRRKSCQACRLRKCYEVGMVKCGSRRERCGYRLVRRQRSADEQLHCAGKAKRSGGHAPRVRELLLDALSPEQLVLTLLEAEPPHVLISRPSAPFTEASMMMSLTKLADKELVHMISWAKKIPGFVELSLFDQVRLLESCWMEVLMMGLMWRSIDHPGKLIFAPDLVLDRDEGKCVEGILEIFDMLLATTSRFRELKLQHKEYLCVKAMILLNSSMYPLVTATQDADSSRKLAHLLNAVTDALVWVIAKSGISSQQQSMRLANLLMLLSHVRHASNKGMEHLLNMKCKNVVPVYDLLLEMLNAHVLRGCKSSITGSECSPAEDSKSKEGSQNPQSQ
Summary of the method: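 A UAS-controlled beta-lactamase reporter in ER-beta-UAS-bla HEK293T cells reports receptor activation. Compounds act for 16 hr at 37C in 2% charcoal-stripped serum, and a FRET substrate is read by fluorescence after 2 hours.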

[2] = target: Estrogen receptor beta (Homo sapiens) (UniProt Q92731); assay: qHTS assay to identify small molecule antagonists of the estrogen receptor beta (ER-beta) signaling pathway (AID 1259378; active means well fitted inhibition curve with a large enough effect in the signal ratio in the repeat runs, not every such curve was filed as active; the % refers to the signal ratio)
Summary of the method: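 ER-beta-UAS-bla HEK293T (GripTite) cells in 2% charcoal-stripped FBS medium were preincubated 6 hr at 37C, dosed with compound, then stimulated with 1 nM E2 (final) for 16 hr; beta-lactamase reporter read by B/G FRET fluorescence after 2 hr substrate loading.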

[3] = qHTS assay to identify small molecule agonists of the androgen receptor (AR) signaling pathway in the presence of an antagonist - cell viability counter screen (AID 1259379);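 further: MDA-kb2 human breast cancer cells carrying an MMTV luciferase reporter; series mostly up to about 92 µM; nearly all actives have a fitted effect of over 25% in size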
Summary of the method: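 MDA-kb2 viability measured by CellTiter-Fluor fluorescence in the same wells as the luciferase signal; nilutamide 3.0uM final; 15-point compound titration; 16 hr at 37C.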

[4] = qHTS assay to identify small molecule agonists of the estrogen receptor beta (ER-beta) signaling pathway - cell viability counter screen (AID 1259380); further: nearly all actives have a fitted effect of over 30% in size
Summary of the method: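 Measured: luminescence from CellTiter-Glo after 30 min at room temperature, added to wells already read for the LiveBLAzer FRET reporter (2 hr substrate); ER-beta-UAS-bla HEK293T cells had 16 hr compound treatment at 37C, 5% CO2.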

[5] = target: Androgen receptor (Homo sapiens) (UniProt P10275); assay: qHTS assay to identify small molecule agonists of the androgen receptor (AR) signaling pathway in the presence of an antagonist (AID 1259381; calls by dose curve; further: nearly all actives have a fitted effect of over 15% in size)
Chain of Androgen receptor (Homo sapiens) (P10275 whole entry, looked up): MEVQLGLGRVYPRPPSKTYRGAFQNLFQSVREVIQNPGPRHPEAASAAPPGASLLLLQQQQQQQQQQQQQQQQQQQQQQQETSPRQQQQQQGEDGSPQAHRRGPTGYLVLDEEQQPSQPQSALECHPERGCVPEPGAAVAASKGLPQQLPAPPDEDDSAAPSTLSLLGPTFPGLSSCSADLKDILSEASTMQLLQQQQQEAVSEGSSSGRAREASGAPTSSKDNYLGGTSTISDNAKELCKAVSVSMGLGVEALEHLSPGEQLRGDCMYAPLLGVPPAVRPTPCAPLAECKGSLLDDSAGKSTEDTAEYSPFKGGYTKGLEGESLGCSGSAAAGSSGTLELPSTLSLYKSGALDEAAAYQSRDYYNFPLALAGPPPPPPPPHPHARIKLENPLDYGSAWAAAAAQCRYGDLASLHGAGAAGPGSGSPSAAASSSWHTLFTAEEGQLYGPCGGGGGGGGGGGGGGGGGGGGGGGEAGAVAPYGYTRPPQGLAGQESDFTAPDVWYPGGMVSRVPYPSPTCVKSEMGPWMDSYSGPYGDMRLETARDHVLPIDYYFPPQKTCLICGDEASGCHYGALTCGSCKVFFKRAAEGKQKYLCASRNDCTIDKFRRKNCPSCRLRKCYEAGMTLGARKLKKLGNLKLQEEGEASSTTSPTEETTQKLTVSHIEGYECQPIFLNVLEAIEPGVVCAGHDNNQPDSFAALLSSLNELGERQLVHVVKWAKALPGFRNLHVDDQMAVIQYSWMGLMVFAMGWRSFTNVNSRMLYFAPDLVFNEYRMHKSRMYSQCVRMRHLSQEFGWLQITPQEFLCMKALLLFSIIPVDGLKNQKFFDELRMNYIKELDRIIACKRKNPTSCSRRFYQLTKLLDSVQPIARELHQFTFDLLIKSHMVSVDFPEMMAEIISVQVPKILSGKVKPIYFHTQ
Summary of the method: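 Luminescent ONE-Glo read, 30min at room temperature, follows 16hr compound exposure (15 concentrations) of MDA-kb2 cells at 37C, 0% CO2, with nilutamide added at 3.0uM final.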

[6] = qHTS assay to identify small molecule antagonists of the estrogen receptor beta (ER-beta) signaling pathway - cell viability counter screen (AID 1259382); further: series mostly up to about 92 µM; nearly all actives have a fitted effect of over 55% in size
Summary of the method: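 Readout: luminescence, CellTiter-Glo, same wells as bla assay. System: ER-beta-UAS-bla GripTite HEK293T, 2% charcoal-stripped FBS. Exposure: compounds plus 1nM 17-beta-estradiol, 16 hr, 37C.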

[7] = target: Estrogen receptor (Homo sapiens) (UniProt P03372); assay: qHTS assay to identify small molecule agonists of the estrogen receptor alpha (ER-alpha) signaling pathway in the presence of an antagonist (AID 1259383; calls by dose curve; further: top concentration of the series differs between compounds; nearly all actives have a fitted effect of over 15% in size)
Chain of Estrogen receptor (Homo sapiens) (P03372 whole entry, looked up): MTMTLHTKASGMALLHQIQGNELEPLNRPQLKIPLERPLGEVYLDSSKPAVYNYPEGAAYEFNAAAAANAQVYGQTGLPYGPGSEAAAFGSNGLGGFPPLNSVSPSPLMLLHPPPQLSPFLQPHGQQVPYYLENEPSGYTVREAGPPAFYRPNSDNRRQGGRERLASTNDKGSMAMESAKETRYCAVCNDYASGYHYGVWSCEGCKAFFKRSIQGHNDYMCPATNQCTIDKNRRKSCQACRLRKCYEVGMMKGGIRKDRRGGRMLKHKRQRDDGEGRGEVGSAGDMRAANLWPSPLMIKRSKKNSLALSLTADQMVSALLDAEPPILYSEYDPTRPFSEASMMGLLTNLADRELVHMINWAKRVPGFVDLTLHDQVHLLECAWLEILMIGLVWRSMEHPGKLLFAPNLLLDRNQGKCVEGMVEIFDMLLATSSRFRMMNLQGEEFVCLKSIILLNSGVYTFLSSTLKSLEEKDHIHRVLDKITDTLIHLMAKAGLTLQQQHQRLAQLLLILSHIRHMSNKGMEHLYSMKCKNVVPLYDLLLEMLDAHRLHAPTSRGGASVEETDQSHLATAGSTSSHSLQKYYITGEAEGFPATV
Summary of the method: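 Quantitative HTS confirmation: compounds titrated at 15 concentrations onto estrogen-deprived VM7Luc4E2 cells carrying a four-ERE luciferase construct, with ICI-182,780 present at 10.0nM final. Signal is luminescence after 22hr exposure.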

[8] = qHTS assay to identify small molecule agonists or antagonists of the thyroid stimulating hormone receptor (TSHR) signaling pathway - wild type cell line counter screen (AID 1259384; calls by dose curve)
Summary of the method: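 Wild-type HEK293 cells were plated 18 h at 37 C/5% CO2, pin-dosed with compound plus Ro20-1724 medium, held 30 min at room temperature, then given cAMP-d2 and anti-cAMP-cryptate; fluorescence was read after 1 h. Fifteen concentrations, triplicate.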

[9] = target: Thyrotropin receptor (Homo sapiens) (UniProt P16473); assay: qHTS assay to identify small molecule antagonists of the thyroid stimulating hormone receptor (TSHR) signaling pathway (AID 1259385; calls by dose curve; further: nearly all actives have a fitted effect of over 20% in size)
Chain of Thyrotropin receptor (Homo sapiens) (P16473 whole entry, looked up): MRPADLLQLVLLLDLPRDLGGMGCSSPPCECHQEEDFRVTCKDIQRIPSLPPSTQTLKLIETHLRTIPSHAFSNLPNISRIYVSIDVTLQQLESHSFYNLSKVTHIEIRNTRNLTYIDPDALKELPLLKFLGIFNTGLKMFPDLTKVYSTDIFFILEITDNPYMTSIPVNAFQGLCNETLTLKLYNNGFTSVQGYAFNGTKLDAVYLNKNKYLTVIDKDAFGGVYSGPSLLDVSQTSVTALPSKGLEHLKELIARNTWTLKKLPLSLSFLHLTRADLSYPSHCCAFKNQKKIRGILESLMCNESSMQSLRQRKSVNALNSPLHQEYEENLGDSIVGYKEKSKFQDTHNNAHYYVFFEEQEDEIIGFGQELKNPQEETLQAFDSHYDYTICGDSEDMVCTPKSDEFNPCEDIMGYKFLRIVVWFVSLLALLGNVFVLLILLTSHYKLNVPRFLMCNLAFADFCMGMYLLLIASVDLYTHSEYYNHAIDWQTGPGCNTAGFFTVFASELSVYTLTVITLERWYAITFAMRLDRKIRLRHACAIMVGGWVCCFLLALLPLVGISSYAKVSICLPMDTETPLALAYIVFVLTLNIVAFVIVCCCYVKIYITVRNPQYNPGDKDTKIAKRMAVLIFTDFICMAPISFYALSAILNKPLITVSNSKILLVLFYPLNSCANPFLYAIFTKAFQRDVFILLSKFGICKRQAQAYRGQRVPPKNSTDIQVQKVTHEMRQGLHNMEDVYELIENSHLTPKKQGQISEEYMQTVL
Summary of the method: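 TSHR-HEK293 cells were plated and held 18 h at 37C/5% CO2, then given compound plus Ro20-1724 and stimulated with TSH at 1.5 ng/mL final. After 30 min at room temperature, cAMP was detected with cAMP-d2/anti-cAMP-cryptate (1 h) by fluorescence.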

[10] = qHTS assay to identify small molecule agonists of the estrogen receptor alpha (ER-alpha) signaling pathway in the presence of an antagonist - cell viability counter screen (AID 1259386);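 further: series mostly up to about 92 µM; cells exposed to compounds for 22 h at 37 °C before the viability read; nearly all actives have a fitted effect of over 30% in size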
Summary of the method: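 The test measures whether compounds kill ER-alpha reporter cells (VM7Luc4E2) under antagonist co-treatment (ICI-182,780, 10.0nM). Fluorescence from CellTiter-Fluor is read after a 22hr exposure.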
On the % scale 0 is the no-effect control and ±100 the full control effect.

O=C(OCc1ccccc1)C(=O)OCc1ccccc1
inactive: Potency [1] | outcome [2] | Potency [3] | Potency [4] | Potency [5] | outcome [6] | outcome [7] | outcome [8] | outcome [9] | Potency [10]

O=C(O)C(=O)Cc1ccccc1
inactive: Potency [1] | outcome [2] | Potency [3] | Potency [4] | Potency [5] | outcome [6] | outcome [7] | outcome [8] | outcome [9] | Potency [10]

O=C(Nc1ccc(Cl)c(Cl)c1)C1CC1
inactive: Potency [1] | outcome [2] | Potency [3] | Potency [4] | Potency [5] | outcome [6] | outcome [7] | outcome [8] | outcome [9] | Potency [10]

Cc1cc(C(C)(C)C)c(O)c(C)c1CC1=NCCN1
inactive: Potency [1] | outcome [2] | Potency [3] | Potency [4] | Potency [5] | outcome [6] | outcome [7] | outcome [8] | Potency [10]

CC/C=C\CC1=C(C)CCC1=O
inactive: Potency [1] | outcome [2] | Potency [3] | Potency [4] | Potency [5] | outcome [6] | outcome [8] | outcome [9] | Potency [10]

CC(=O)OC(C)OC(=O)C(C)c1ccc(-c2ccccc2)c(F)c1 (centres undefined)
inactive: Potency [1] | outcome [2] | Potency [3] | Potency [4] | Potency [5] | outcome [6] | outcome [7] | outcome [8] | outcome [9] | Potency [10]

O=C(O)Cc1ccc(Cl)cc1Cl
inactive: Potency [1] | outcome [2] | Potency [3] | Potency [4] | Potency [5] | outcome [6] | outcome [7] | outcome [9] | Potency [10]

COCCOCCOCCOCCO
inactive: Potency [1] | outcome [2] | Potency [3] | Potency [4] | Potency [5] | outcome [6] | outcome [7] | outcome [8] | Potency [10]

CNC(=O)[C@H]1O[C@@H](n2cnc3c(NCc4cc(Cl)ccc4OCc4cc(C)no4)ncnc32)[C@H](O)[C@@H]1N
inactive: Potency [1] | outcome [2] | Potency [3] | Potency [4] | Potency [5] | outcome [6] | outcome [7] | outcome [9] | Potency [10]

CC(C)(C)c1nnc(NS(=O)(=O)c2ccc(N)cc2)s1
inactive: Potency [1] | outcome [2] | Potency [3] | Potency [4] | Potency [5] | outcome [6] | outcome [7] | outcome [8] | Potency [10]

C=COCCOCCOCCOC=C
inactive: Potency [1] | outcome [2] | Potency [3] | Potency [4] | Potency [5] | outcome [6] | Potency [10]

Cc1cccc(C)c1NC(=O)c1ccccc1C(=O)O
inactive: Potency [1] | outcome [2] | Potency [3] | Potency [4] | Potency [5] | outcome [6] | outcome [7] | outcome [8] | outcome [9] | Potency [10]

O=C(O)CCSSCCC(=O)O
inactive: Potency [1] | outcome [2] | Potency [3] | Potency [4] | Potency [5] | outcome [6] | outcome [7] | outcome [9] | Potency [10]

N#Cc1ccc(C(=O)O)cc1
inactive: Potency [5]

Cc1cc(Cl)c(C)cc1Cl
inactive: Potency [5]

C[C@@H](Oc1ccc(CNC(=O)c2cccnc2Oc2ccc3c(c2)OCO3)c(F)c1)C(=O)O
inactive: Potency [1] | outcome [2] | Potency [3] | Potency [4] | outcome [6] | outcome [7] | Potency [10]

CC(C)=CCOC(=O)c1ccccc1
inactive: Potency [1] | outcome [2] | Potency [3] | Potency [4] | outcome [6] | outcome [8] | outcome [9] | Potency [10]

CCC(C=O)CC
inactive: Potency [1] | outcome [2] | Potency [3] | Potency [4] | outcome [6] | outcome [8] | Potency [10]

O=C(NCCN1CCOCC1)c1ccc(Cl)cc1
inactive: Potency [1] | outcome [2] | Potency [3] | Potency [4] | outcome [6] | outcome [8] | outcome [9] | Potency [10]

C=C(C)C(=O)OCC(C)(C)COC(=O)C(=C)C
inactive: Potency [1] | outcome [2] | Potency [3] | Potency [4] | outcome [6] | outcome [7] | Potency [10]

COCCOCCOCCOCCOCCO
inactive: Potency [1] | outcome [2] | Potency [3] | Potency [4] | outcome [6] | outcome [8] | outcome [9] | Potency [10]

Cc1nc2n(c(=O)c1CCN1CCC(c3noc4cc(F)ccc34)CC1)CCC[C@H]2O
inactive: activation [1] 1.63% [at 19 µM] | activity, negative = inhibition [2] 0.444% [at 19 µM] | activity change, negative = cytotoxicity [3] -2.37% [at 19 µM] | activity change, negative = cytotoxicity [4] -7.67% [at 19 µM] | activity change, negative = cytotoxicity [6] 1.75% [at 19 µM] | activation [7] 0% [at 19 µM] | activity change, negative = inhibition [9] -7.26% [at 19 µM] | activity change, negative = cytotoxicity [10] -2.18% [at 19 µM]

N[C@@H](COP(=O)(O)O)C(=O)O
inactive: activation [1] 0.272% [at 19 µM] | activity, negative = inhibition [2] 18.6% [at 19 µM] | activity change, negative = cytotoxicity [3] -2.46% [at 19 µM] | activity change, negative = cytotoxicity [4] 5.8% [at 19 µM] | activity change, negative = cytotoxicity [6] 9.58% [at 19 µM] | cAMP activity change [8] 0.501% [at 18.9 µM] | activity change, negative = inhibition [9] -0.736% [at 19 µM] | activity change, negative = cytotoxicity [10] 0.187% [at 19 µM]

COC(=O)CCc1ccc(OCC(O)CNC(C)C)cc1 (centres undefined)
inactive: Potency [1] | outcome [2] | Potency [3] | Potency [4] | outcome [6] | outcome [8] | outcome [9] | Potency [10]

O=P(O)(O)OP(=O)(O)O
inactive: Potency [1] | outcome [2] | Potency [3] | Potency [4] | outcome [6] | outcome [8] | Potency [10]

CC(=O)CCCCn1c(=O)c2c(ncn2C)n(C)c1=O
inactive: Potency [1] | outcome [2] | Potency [3] | Potency [4] | outcome [6] | outcome [7] | outcome [9] | Potency [10]

O=C1CC(c2ccc(Cl)cc2)CC(=O)N1
inactive: Potency [1] | outcome [2] | Potency [3] | Potency [4] | outcome [6] | outcome [7] | outcome [9] | Potency [10]
